Results reported in publication PMC7862700, “An all-to-all approach to the identification of sequence-specific readers for epigenetic DNA modifications on cytosine”.

Assays:
Test in all cases: DAPPL (digital affinity profiling via proximity ligation, sequencing); 10 mM Tris-HCl pH 7.5, 50 mM NaCl, 1 mM DTT, 4% glycerol, room temperature, 30 min; GST-TFs on glutathione beads, 16-mer random dsDNA library, 0.1% formaldehyde crosslink after washing; high values mean tight binding
FLI1 = molecular target: T1, FLI1 (Homo sapiens, UniProt Q01543 1-452); settings: protein: recombinant; tags: N-terminal GST; dsDNA, one strand shown
T1 sequence: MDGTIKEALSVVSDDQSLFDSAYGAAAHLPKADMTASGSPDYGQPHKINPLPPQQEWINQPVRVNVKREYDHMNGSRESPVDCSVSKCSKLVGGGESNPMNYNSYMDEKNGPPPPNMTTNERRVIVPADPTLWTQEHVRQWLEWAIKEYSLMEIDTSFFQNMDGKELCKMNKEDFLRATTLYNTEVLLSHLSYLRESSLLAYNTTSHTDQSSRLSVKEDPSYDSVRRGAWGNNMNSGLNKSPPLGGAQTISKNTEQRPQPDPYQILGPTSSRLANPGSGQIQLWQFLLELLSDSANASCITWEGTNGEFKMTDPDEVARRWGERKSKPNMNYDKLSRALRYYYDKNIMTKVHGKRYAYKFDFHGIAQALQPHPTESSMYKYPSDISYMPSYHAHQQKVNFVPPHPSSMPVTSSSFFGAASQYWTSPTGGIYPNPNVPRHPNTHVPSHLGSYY
Procedure, shortened: (§1)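 Yeast served to express human transcription factors as GST fusions, which were then captured on glutathione beads and labelled with DNA barcodes. Pooled with a tag-only sample, they were incubated with 200 nmole of a 16-mer random double-stranded DNA library for 30 min at room temperature in Tris/NaCl/DTT/glycerol buffer, washed, crosslinked with 0.1% formaldehyde, ligated by proximity, amplified by PCR and sequenced. Dividing each hexamer's read frequency for a factor by its frequency for the tag-only sample gives the binding signal.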

ELK1 = molecular target: T2, ELK1 (Homo sapiens, UniProt P19419 1-428); settings: protein: recombinant; tags: N-terminal GST; dsDNA, one strand shown
T2 sequence: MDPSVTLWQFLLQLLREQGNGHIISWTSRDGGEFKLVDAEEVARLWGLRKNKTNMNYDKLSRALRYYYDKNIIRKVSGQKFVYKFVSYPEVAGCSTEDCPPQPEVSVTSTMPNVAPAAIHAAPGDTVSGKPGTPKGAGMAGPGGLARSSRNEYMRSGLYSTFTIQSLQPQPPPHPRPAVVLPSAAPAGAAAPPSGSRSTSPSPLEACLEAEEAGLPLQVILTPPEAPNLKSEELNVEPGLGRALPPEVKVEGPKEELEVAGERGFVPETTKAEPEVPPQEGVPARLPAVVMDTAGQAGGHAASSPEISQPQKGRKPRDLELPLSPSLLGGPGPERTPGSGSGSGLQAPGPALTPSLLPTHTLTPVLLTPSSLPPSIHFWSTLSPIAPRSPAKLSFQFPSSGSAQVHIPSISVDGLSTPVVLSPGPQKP
Procedure, shortened: as §1

GABPA = molecular target: T3, GABPA (Homo sapiens, UniProt Q06546 1-454); settings: protein: recombinant; tags: N-terminal GST; dsDNA, one strand shown
T3 sequence: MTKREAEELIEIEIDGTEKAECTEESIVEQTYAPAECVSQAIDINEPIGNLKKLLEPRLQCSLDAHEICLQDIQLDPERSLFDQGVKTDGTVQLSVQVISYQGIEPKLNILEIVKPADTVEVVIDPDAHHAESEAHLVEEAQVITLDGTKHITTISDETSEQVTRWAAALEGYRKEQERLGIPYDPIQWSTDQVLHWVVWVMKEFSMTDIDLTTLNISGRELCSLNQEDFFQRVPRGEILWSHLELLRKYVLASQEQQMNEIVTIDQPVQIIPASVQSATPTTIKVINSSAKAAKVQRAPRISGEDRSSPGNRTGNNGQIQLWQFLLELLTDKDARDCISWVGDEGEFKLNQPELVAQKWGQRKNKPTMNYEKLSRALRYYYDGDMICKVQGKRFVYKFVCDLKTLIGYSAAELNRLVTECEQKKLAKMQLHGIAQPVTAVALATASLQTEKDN
Procedure, shortened: as §1

ELF1 = ELF1 (Homo sapiens, UniProt P32519 1-619); settings: protein: recombinant; tags: N-terminal GST; dsDNA, one strand shown
Procedure, shortened: as §1

EHF = molecular target: T4, EHF (Homo sapiens, UniProt Q9NZC4 1-300); settings: protein: recombinant; tags: N-terminal GST; dsDNA, one strand shown
T4 sequence: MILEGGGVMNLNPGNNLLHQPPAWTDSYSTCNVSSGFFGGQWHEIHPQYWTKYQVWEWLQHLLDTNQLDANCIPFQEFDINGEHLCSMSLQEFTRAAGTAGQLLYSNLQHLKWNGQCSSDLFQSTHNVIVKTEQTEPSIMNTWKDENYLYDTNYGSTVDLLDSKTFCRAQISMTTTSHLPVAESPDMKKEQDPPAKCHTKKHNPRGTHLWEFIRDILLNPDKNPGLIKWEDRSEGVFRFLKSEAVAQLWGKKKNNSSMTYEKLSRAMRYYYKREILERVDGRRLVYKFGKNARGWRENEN
Procedure, shortened: as §1

ELK3 = molecular target: T5, ELK3 (Homo sapiens, UniProt P41970 1-407); settings: protein: recombinant; tags: N-terminal GST; dsDNA, one strand shown
T5 sequence: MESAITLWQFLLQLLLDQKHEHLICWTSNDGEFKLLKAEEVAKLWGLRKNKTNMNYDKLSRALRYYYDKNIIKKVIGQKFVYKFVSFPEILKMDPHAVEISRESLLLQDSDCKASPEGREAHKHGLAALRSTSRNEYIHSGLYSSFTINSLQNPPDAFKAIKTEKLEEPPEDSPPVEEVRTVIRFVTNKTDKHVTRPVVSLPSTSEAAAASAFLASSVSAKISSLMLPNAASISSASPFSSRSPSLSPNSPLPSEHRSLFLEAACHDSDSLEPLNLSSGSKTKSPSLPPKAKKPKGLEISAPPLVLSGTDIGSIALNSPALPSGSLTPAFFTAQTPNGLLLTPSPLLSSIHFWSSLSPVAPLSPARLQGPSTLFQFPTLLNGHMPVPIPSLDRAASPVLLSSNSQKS
Procedure, shortened: as §1

ETV5 = ETV5 (Homo sapiens, UniProt P41161 1-510); settings: protein: recombinant; tags: N-terminal GST; dsDNA, one strand shown
Procedure, shortened: as §1

HSF1 = HSF1 (Homo sapiens, UniProt Q00613 1-529); settings: protein: recombinant; tags: N-terminal GST; chain copies: 3; dsDNA, one strand shown
Procedure, shortened: as §1

SPIC = molecular target: T6, SPIC (Homo sapiens, UniProt Q8N5J4 1-248); settings: protein: recombinant; tags: N-terminal GST; dsDNA, one strand shown
T6 sequence: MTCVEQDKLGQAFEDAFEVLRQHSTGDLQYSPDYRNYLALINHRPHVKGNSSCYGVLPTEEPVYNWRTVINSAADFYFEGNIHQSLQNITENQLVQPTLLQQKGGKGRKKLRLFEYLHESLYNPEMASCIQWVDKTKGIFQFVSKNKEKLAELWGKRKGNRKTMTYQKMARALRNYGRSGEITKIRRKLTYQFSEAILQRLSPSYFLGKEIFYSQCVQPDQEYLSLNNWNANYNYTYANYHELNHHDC
Procedure, shortened: as §1

ELF4 = ELF4 (Homo sapiens, UniProt Q99607 1-663); settings: protein: recombinant; tags: N-terminal GST; dsDNA, one strand shown
Procedure, shortened: as §1

ELK4 = molecular target: T7, ELK4 (Homo sapiens, UniProt P28324-2 1-405); settings: protein: recombinant; tags: N-terminal GST; dsDNA, one strand shown
T7 sequence: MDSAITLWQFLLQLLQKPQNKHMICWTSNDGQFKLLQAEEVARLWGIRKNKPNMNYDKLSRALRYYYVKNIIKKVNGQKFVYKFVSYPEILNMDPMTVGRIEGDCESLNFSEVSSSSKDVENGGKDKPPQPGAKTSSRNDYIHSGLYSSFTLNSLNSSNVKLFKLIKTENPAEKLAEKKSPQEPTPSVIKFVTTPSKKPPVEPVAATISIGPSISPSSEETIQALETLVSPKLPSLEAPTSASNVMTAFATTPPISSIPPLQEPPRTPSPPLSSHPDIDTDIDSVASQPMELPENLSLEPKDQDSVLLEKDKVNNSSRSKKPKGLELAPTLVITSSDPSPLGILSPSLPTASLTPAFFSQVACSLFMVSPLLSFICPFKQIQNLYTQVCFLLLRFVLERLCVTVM
Procedure, shortened: as §1

ELF3 = molecular target: T8, ELF3 (Homo sapiens, UniProt P78545 1-371); settings: protein: recombinant; tags: N-terminal GST; dsDNA, one strand shown
T8 sequence: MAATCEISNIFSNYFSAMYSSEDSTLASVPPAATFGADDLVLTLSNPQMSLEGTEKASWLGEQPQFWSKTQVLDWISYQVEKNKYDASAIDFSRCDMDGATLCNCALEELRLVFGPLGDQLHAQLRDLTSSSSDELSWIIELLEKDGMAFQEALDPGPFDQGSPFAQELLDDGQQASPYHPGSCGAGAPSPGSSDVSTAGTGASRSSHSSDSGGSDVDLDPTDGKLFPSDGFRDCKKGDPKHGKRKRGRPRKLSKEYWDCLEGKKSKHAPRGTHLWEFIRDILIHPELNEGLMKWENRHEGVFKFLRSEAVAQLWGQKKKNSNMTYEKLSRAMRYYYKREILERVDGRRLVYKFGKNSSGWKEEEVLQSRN
Procedure, shortened: as §1

CRX = CRX (Homo sapiens, UniProt O43186 1-299); settings: protein: recombinant; tags: N-terminal GST; dsDNA, one strand shown
Procedure, shortened: as §1

ETV1 = ETV1 (Homo sapiens, UniProt P50549 1-477); settings: protein: recombinant; tags: N-terminal GST; dsDNA, one strand shown
Procedure, shortened: as §1

ERG = molecular target: T9, ERG (Homo sapiens, UniProt P11308 1-479); settings: protein: recombinant; tags: N-terminal GST; dsDNA, one strand shown
T9 sequence: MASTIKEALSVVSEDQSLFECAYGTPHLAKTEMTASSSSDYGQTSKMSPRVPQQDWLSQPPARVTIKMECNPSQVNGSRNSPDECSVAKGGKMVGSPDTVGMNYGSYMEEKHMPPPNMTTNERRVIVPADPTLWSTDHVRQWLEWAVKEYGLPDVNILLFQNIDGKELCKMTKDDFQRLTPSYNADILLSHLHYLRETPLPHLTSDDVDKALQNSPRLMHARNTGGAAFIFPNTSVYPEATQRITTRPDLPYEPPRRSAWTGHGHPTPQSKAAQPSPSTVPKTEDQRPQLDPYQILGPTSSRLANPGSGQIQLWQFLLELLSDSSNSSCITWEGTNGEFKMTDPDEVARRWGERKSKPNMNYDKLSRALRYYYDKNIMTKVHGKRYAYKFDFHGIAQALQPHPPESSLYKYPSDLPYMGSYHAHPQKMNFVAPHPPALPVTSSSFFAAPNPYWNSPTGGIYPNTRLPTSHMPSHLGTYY
Procedure, shortened: as §1

SPI1 = SPI1 (Homo sapiens, UniProt P17947 1-270); settings: protein: recombinant; tags: N-terminal GST; dsDNA, one strand shown
Procedure, shortened: as §1

Chain of HSF1 (Q00613 whole entry): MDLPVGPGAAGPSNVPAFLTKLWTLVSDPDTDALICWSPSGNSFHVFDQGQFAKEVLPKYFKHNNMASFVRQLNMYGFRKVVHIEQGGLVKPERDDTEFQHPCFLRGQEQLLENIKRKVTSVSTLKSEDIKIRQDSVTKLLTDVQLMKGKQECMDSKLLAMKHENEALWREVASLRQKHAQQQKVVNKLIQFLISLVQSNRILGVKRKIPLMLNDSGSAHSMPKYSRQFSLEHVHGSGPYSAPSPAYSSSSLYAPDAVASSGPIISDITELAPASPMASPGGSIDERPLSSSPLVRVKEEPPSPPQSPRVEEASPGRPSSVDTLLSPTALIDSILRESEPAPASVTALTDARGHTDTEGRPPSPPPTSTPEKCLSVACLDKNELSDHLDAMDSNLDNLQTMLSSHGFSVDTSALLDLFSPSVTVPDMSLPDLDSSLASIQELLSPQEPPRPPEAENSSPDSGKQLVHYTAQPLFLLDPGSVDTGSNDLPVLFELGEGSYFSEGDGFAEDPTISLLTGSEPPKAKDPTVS
Chain of ELF1 (P32519 whole entry): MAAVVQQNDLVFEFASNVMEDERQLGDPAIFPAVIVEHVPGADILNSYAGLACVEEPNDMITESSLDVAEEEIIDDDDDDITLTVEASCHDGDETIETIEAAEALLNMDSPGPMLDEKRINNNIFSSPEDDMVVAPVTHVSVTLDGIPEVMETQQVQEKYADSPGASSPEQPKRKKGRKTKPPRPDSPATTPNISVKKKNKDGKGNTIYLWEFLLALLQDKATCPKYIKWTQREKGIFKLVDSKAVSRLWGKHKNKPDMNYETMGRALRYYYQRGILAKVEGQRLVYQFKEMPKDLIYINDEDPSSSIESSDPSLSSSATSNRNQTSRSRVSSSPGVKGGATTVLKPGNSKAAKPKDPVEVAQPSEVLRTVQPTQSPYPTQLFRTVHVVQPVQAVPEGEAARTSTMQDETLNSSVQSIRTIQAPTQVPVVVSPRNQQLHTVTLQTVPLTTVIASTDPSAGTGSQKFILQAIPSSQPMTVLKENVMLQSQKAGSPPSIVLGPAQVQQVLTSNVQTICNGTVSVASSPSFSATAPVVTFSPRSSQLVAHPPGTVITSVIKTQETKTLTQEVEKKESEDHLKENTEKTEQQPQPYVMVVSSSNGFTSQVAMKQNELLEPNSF
Chain of CRX (O43186 whole entry): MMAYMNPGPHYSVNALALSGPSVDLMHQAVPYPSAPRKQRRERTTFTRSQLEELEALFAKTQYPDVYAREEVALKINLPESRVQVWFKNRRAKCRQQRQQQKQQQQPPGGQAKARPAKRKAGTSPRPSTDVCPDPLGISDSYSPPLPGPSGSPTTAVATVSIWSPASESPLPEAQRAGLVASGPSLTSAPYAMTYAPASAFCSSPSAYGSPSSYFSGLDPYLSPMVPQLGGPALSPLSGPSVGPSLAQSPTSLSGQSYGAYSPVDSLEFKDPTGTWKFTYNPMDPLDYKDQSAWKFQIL
Chain of ELF4 (Q99607 whole entry): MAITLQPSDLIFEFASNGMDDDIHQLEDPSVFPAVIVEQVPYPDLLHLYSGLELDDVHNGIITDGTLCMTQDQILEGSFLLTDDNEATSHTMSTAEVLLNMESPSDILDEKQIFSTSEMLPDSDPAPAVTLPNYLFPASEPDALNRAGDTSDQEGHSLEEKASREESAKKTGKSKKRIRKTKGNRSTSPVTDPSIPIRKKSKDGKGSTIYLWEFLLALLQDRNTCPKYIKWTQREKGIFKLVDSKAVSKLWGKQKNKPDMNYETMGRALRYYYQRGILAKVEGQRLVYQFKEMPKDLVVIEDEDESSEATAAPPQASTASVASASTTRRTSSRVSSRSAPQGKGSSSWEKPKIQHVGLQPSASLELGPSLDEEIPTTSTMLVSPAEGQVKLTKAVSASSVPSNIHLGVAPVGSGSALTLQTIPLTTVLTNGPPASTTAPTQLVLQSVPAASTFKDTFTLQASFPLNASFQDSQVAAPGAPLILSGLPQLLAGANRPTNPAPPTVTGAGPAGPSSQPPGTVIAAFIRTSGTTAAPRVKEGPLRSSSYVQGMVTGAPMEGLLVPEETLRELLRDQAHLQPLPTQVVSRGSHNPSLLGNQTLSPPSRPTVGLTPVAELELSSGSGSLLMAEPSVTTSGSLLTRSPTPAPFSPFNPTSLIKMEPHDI
Chain of ETV5 (P41161 whole entry): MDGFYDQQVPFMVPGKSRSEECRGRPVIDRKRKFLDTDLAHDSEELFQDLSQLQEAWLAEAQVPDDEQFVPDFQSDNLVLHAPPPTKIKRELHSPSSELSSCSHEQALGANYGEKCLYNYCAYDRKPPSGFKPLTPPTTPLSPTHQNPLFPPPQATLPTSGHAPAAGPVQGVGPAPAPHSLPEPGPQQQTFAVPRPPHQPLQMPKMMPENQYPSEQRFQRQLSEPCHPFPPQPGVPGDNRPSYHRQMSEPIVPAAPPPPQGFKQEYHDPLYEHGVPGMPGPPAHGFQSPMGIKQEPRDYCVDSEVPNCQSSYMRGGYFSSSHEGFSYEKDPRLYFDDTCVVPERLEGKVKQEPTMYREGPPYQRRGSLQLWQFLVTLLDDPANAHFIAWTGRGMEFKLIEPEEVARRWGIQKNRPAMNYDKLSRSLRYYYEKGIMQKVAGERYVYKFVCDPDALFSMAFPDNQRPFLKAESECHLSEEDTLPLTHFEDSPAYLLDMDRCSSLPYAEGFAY
Chain of ETV1 (P50549 whole entry): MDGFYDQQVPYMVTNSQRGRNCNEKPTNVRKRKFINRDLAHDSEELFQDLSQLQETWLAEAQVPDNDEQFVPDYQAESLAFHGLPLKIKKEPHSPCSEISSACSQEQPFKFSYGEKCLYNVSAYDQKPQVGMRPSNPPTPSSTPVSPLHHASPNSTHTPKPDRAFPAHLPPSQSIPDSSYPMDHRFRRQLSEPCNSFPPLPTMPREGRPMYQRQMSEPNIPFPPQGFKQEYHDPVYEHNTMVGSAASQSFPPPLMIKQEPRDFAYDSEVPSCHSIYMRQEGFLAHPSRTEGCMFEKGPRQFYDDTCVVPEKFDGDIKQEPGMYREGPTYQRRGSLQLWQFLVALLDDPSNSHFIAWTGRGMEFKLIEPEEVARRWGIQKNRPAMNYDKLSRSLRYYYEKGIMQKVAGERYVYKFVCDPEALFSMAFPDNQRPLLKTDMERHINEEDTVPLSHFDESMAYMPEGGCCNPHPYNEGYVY

Sequence | binding signal (FLI1) | binding signal (ELK1) | binding signal (GABPA) | binding signal (ELF1) | binding signal (EHF) | binding signal (ELK3) | binding signal (ETV5) | binding signal (HSF1) | binding signal (SPIC) | binding signal (ELF4) | binding signal (ELK4) | binding signal (ELF3) | binding signal (CRX) | binding signal (ETV1) | binding signal (ERG) | binding signal (SPI1)
TCATGA | 1.12 fold enrichment (6-mer frequency, TF over GST control) | 1 fold enrichment (6-mer frequency, TF over GST control) | 1.18 fold enrichment (6-mer frequency, TF over GST control) | 1.03 fold enrichment (6-mer frequency, TF over GST control) | 1.07 fold enrichment (6-mer frequency, TF over GST control) | 1.05 fold enrichment (6-mer frequency, TF over GST control) | 1.08 fold enrichment (6-mer frequency, TF over GST control) | 1.06 fold enrichment (6-mer frequency, TF over GST control) | 1.07 fold enrichment (6-mer frequency, TF over GST control) | 1.06 fold enrichment (6-mer frequency, TF over GST control) | 1.03 fold enrichment (6-mer frequency, TF over GST control) | 1 fold enrichment (6-mer frequency, TF over GST control) | 1.07 fold enrichment (6-mer frequency, TF over GST control) | 1.14 fold enrichment (6-mer frequency, TF over GST control) | – | –
ATGAAG | 1.1 fold enrichment (6-mer frequency, TF over GST control) | 1.1 fold enrichment (6-mer frequency, TF over GST control) | 1.04 fold enrichment (6-mer frequency, TF over GST control) | 1.04 fold enrichment (6-mer frequency, TF over GST control) | 1.06 fold enrichment (6-mer frequency, TF over GST control) | 1.05 fold enrichment (6-mer frequency, TF over GST control) | 1.01 fold enrichment (6-mer frequency, TF over GST control) | 1.07 fold enrichment (6-mer frequency, TF over GST control) | 1.14 fold enrichment (6-mer frequency, TF over GST control) | 1.08 fold enrichment (6-mer frequency, TF over GST control) | 1.17 fold enrichment (6-mer frequency, TF over GST control) | 1.02 fold enrichment (6-mer frequency, TF over GST control) | 1.04 fold enrichment (6-mer frequency, TF over GST control) | – | 1.1 fold enrichment (6-mer frequency, TF over GST control) | 1.05 fold enrichment (6-mer frequency, TF over GST control)
